Assay results reported in PubChem BioAssay.

Columns and labels:
[1] = molecular target: PEG-3 (UniProt Q6IN02); assay: inhibition of PEG-3 promoter-driven reporter – cell-based, HeLa, luciferase, CREF/GAPDH counter-screen panel, dose response (AID 624167); details: CREF/GAPDH counter-screens; HeLa PEG-Prom luciferase reporter, overnight, run 1, dose range 1, at 100 µM (top of the series) unless noted
[2] = molecular target: PEG-3 (UniProt Q6IN02); assay: as above; details: CREF/GAPDH counter-screens; HeLa PEG-Prom luciferase reporter, overnight, run 2, dose range 1, at 100 µM (top of the series) unless noted

PEG-3, sequence (Q6IN02 whole entry, looked up): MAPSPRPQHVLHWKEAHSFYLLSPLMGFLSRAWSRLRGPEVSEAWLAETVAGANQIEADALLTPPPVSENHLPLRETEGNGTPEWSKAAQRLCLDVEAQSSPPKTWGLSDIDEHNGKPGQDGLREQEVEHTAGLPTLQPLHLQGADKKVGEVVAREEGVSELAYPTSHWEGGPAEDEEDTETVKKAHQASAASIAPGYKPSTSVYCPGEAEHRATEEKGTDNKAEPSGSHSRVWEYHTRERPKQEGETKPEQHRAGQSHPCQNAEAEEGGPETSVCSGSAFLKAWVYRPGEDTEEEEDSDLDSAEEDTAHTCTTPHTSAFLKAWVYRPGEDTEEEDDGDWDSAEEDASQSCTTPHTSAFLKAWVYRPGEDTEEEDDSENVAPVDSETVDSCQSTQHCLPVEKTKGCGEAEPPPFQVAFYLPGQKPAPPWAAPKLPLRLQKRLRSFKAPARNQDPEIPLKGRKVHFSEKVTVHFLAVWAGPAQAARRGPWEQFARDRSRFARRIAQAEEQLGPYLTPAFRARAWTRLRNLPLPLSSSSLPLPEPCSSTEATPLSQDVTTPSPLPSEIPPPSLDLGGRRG

Row | SMILES | inhibition [1] [%] | inhibition [2] [%]
1 | COc1ccc2c(c1)C=C([C@@H]1C[C@H]3CN(c4ccccc4)C(=O)[C@]34CCCN14)CO2 | 65.2 | 74
2 | CCOc1cc(/C=N/Nc2nc(-c3cccc(S(=O)(=O)N4CCCC4)c3)cs2)ccc1O | 77.8 | 95.5
3 | Cc1c(C(=O)N2CCN(c3ccc(F)cc3)CC2)sc2ncnc(N3CCN(c4ccccn4)CC3)c12 | 67.2 | 77.6
4 | COC(=O)c1ccc(Nc2cc(C)nc3ccc(C)cc23)cc1 | 98.7 | 100
5 | O=C(Nc1ccc(-c2nc3ccccc3o2)cc1)c1ccc(N2CCOCC2)c([N+](=O)[O-])c1 | 17.1 | 37.6
6 | CC(C)CN(C(=O)COC(=O)/C=C/c1ccc(Cl)c(Cl)c1)c1c(N)n(Cc2ccccc2)c(=O)[nH]c1=O | -7.53 | -24.4
7 | CCCCCCCNC(=O)C1(CC2CC(c3ccccc3)=NO2)CCNCC1 (centres undefined) | 97.9 | 98.7
8 | CN(C)CCNC(=O)/C(=C/c1ccc(-c2ccc(Cl)cc2)o1)NC(=O)c1ccccc1 | 102 | 98.6
9 | N#Cc1cc2c(nc1SC1CC(=O)N(c3ccccc3)C1=O)CCC2 (centres undefined) | 33.5 | 25.6
10 | O=C(Nc1ccc(S(=O)(=O)NC2=NCCCCC2)cc1)c1ccc([N+](=O)[O-])s1 | 102 | 101
11 | CC(=O)Nc1cccc(-c2cc(NC=O)c3ncc(-c4ccc(C(C)=O)cc4)n3c2)c1 | 12.8 | 31.9
12 | COc1cccc(C(=O)O/N=C(\N)c2ccccn2)c1 | 102 | 95.8
13 | O=Nc1c(O)ccc2cc(S(=O)(=O)O)ccc12 | 84.7 | 89.5
14 | COc1ccc(Nc2oc(COc3ccccc3OC)nc2C#N)cc1 | 69.9 | 88.5
15 | COc1ccc(C[C@H]2CN3C(=NC[C@@H]3Cc3ccc(O)cc3)N2C[C@H](C)NC(=O)c2ccc(C)c(Br)c2)cc1 | 102 | 102
16 | O=C(CN1CCN(Cc2ccccc2Cl)CC1)N=Nc1c(O)[nH]c2ccccc12 | 94.2 | 90.4
17 | O=[N+]([O-])c1ccc(-c2nc(Nc3cccc(O)c3)c3ccccc3n2)cc1 | 99.4 | 101
18 | CCN(CC)CCSc1nnc2c3cc(C)ccc3n(Cc3ccccc3)c2n1 | 102 | 99.8
19 | COc1ccc(-c2ccc3[nH]c4c(c3c2)CCN2C[C@@H]([C@H](C)O)[C@@H](N(C)C(=O)Nc3cc(Cl)cc(Cl)c3)C[C@@H]42)cc1 | 96.3 | 96.5
20 | CCOC(=O)C1CCN(c2cc3c(cc2NC(=O)c2ccccc2OCC)n(C)c(=O)n3C)CC1 | 101 | 101
21 | CCCCCCCn1c(=N)n(CC(O)c2ccco2)c2ccccc21 (centres undefined) | 101 | 99.1
22 | CC(C(=O)NC1CCCC1)N(C(=O)Cn1nnc(-c2ccc(F)cc2)n1)c1ccccc1F (centres undefined) | 99.3 | 102
